Screening data (PubChem BioAssay)
BH1578 lux ind: quorum light induction in luxS cqsA deficient V. cholerae | V. cholerae BH1578 lux reporter, luminescence, 6 h | activation, % at 18.7 µM | 0.16% of 350,000 active; in the data active means activation mostly above about 9.7%, no sharp cut-off; inconclusive means no clear call, values can overlap the other calls; inactive means mostly below about 3.7%
BJeLR lethal: kills HRASV12-expressing BJeLR cells | BJeLR (HRASV12) viability, CellTiter-Glo ATP luminescence, 48 h | AID 1554 | 0.17% of 300,000 active | inhibition, % (no concentration beside the values); in the data active means inhibition above about 50%; inconclusive means no clear call, values can overlap the other calls
Anthrax LF prot: inhibitors of Bacillus anthracis lethal factor protease; P15917; multiplex microsphere protease cleavage assay, LF; inhibition, % at 10 µM; 0.12% of 360,000 active; further: plate controls were buffer without enzyme for full effect and enzyme alone for no effect
Autofluor counter: flagged as autofluorescent in microsphere protease counterscreen | compound autofluorescence counterscreen, microsphere flow cytometry; active compounds read high | fluorescence intensity (test concentration not listed) | 3.1% of 360,000 active | AID 624483; in the data active means fluorescence intensity above about 16000; inconclusive means no clear call, values can overlap the other calls
BoNT-F LC inh: inhibitors of Botulinum neurotoxin F light chain protease; Multiplex microsphere protease cleavage assay, flow cytometry; inhibition, % at 10 µM; 0.22% of 360,000 active; AID 588497; in the data active means inhibition above about 35%, passing the limit was not always enough; inconclusive means no clear call, values can overlap the other calls; further: plate controls were buffer without enzyme for full effect and enzyme alone for no effect
BoNT A protease: BoNT A light chain protease inhibition. multiplex microsphere protease substrate cleavage, flow cytometry. inhibition, % at 10 µM. 0.17% of 360,000 active. AID 588499; further: plate controls were buffer without enzyme for full effect and enzyme alone for no effect
* hit, by the source's call; i = inactive; ? = inconclusive; . = no result given. Most compounds without a hit are left out; they make up all but 3.7% or so of the library. Unless noted, no stated cut-off is given here; in the data, active means inhibition above about 30%; inconclusive means no clear call, values can overlap the other calls; inactive means below that.

SMILES | BH1578 lux ind | BJeLR lethal | Anthrax LF prot | Autofluor counter | BoNT-F LC inh | BoNT A protease
CC1(C(=O)NS(=O)(=O)c2cccs2)CCN1C(=O)Cc1ccc(Cl)cc1Cl (configuration not stated) | i | . | -3 | 3029 | -9 | 0
CCC(C)(C)c1ccc(OCCCC[n+]2cccc(C)c2C)c(C(C)(C)CC)c1 | i | 57* | . | . | . | .
CCOc1cccc(/C=N/Nc2ccc(S(=O)(=O)N(CC)CC)cn2)c1O | 0 | 52* | 0 | 2384 | -9 | -1
COc1ccc2cc([C@H](C)C(=O)N(C)Cc3ccccc3N3CCCC3)ccc2c1 | 0 | 9 | -18 | 21814* | -1 | -10
COc1ccc(NC2c3ncccc3C(=O)N2Cc2ccccc2)c(OC)c1 (configuration not stated) | i | -3 | -8 | 8556 | -49 | -2
Cc1c(CC(=O)O)c(=O)oc2c(C)c(OCc3ccc(F)cc3F)ccc12 | -1 | 2 | -5 | 3764 | 7 | -1
COc1cccc(CNC(=O)c2c[nH]n3c(=O)c(Cl)c(C)nc23)c1 | 0 | 7 | -6 | 10113 | -45 | -6
COc1ccc(NC(=O)c2cc(-c3cc(F)ccc3OC)n[nH]2)cn1 | 0 | . | 7 | 3778 | -4 | 0
O=c1[nH]c(=O)n(C2OC(CO)C(O)C2O)c2c1CCCC2 (configuration not stated) | . | . | -5 | 5960 | 6 | 0
Cc1ccc(S(=O)(=O)NC(=O)C2(C)CCN2C(=O)c2cccc(F)c2)nc1 (configuration not stated) | 1 | . | 5 | 3719 | -1 | 0
COc1cc(-c2coc3c(C(=O)NCc4cccc(Cl)c4)cccc23)ccc1O | 0 | . | -2 | 4365 | -12 | -1
O=C(c1cc(-c2cccs2)on1)N1CCc2ccccc2C1 | -1 | 6 | -2 | 22720* | 0 | 2
Cn1c(SCc2ccc(C#N)cc2)nnc1-c1cccc(Cl)c1 | i | 8 | -3 | 16948* | -2 | -1
O=C(NCC1CCCO1)c1cccc(S(=O)(=O)Nc2ccccc2Cl)c1 (configuration not stated) | -1 | . | -1 | 4022 | -7 | 0
Cc1cc(C)c2cc(C#N)c(NCCCNC(=O)c3cccnc3)nc2c1 | 0 | . | -3 | 4024 | 2 | 1
O=C(C[C@H]1C(=O)N(c2ccccc2)C[C@@H]1Cc1ccccc1)Nc1ccccc1 | 0 | . | -7 | 3536 | 0 | 0
COc1ccc(-c2csc(-c3cc4ccccc4oc3=N)n2)cc1 | i | -2 | 16 | 2740 | 4 | 39*
Cc1nn(-c2ccccc2)c2c1C(c1ccc([N+](=O)[O-])cc1)C(C#N)=C(N)O2 (configuration not stated) | -1 | 7 | 3 | 3652 | 1 | -2
Nc1nnc(-c2cc3ccccc3oc2=O)s1 | 1 | -6 | 0 | 4215 | 3 | -1
Cc1nc2ccccc2n1CC(O)Cn1c2ccccc2c2ccccc21 (configuration not stated) | 13 | 2 | -4 | 15620 | 4 | ?
O=C(O)CSc1nnc(-c2ccncc2)n1C1CCCCC1 | i | -2 | 0 | 19539* | 4 | ?
CN(C)C(=O)c1cn(-c2ccccc2)nc1-c1cccs1 | 0 | 5 | -3 | 23620* | 0 | ?
O=c1c2ccccc2nc(/C=C/c2ccc([N+](=O)[O-])o2)n1CCCO | . | 52* | 8 | 3979 | -18 | 4
COc1ccccc1NC(=O)CSc1nc(C)c2c(c1C#N)CCCC2 | i | 5 | -1 | 23495* | -2 | -2
CC1(C)NC(=O)N(CCCCOc2ccc3ccccc3c2Cl)C1=O | -2 | -2 | -1 | 24165* | -3 | -1
CC(=O)c1c(N2CCN(Cc3ccccc3)CC2)nc(=S)n(Cc2ccccc2)c1C | -1 | 7 | 8 | 4562 | -11 | 42*
CCCCc1[nH]c(=O)c(C#N)c2c1CCCC2 | i | -6 | -1 | 9802 | 3 | 0
CCCn1c(CC)nc([N+](=O)[O-])c1Sc1ncn[nH]1 | -1 | . | 3 | 2906 | -5 | 0
